# Laboratory results from PubChem BioAssay AID1376 (SRMLSC, 2008).
# The whole screen tested about 220,000 compounds, of which about 530 (0.24%) were called active. No stated cut-off is given here; in the data, active means inhibition above about 13%; inconclusive means no clear call, values can overlap the other calls; inactive means below that. This excerpt belongs to a sample that is enriched for actives. Measured potencies and affinities stand elsewhere.
# Target: Bifunctional protein GlmU (Mycobacterium tuberculosis (strain ATCC 25618 / H37Rv)) (UniProt P9WMN3)
# Sequence (P9WMN3 whole entry, looked up): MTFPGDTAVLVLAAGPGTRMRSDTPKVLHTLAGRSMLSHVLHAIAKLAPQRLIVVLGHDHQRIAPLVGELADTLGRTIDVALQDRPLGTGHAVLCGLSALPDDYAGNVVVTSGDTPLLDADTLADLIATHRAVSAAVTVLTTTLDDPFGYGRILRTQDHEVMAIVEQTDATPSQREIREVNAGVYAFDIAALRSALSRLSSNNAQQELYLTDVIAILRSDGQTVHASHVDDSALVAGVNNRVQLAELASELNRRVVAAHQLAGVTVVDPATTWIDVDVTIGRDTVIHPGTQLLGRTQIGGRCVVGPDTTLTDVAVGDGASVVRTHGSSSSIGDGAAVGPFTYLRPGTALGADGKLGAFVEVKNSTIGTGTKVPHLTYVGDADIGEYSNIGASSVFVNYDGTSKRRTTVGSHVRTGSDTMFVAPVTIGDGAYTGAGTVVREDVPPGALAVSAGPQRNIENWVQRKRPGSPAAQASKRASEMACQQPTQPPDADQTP
# Assay: inhibition of mycobacterial GlmU enzyme – biochemical, glucosamine-1-phosphate acetyltransferase (AID 1376);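 further: 0% = complete reaction with vehicle and 100% = reaction without substrate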
# Conditions: M. tuberculosis GlmU acetyltransferase enzyme assay; active compounds read high;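 tested at 30 µM in the primary screen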
row,SMILES,inhibition
1,Cc1cccc(OCc2nnc(SCc3cc(=O)n4cc(Br)ccc4n3)o2)c1,7.11% (inactive)
2,O=C(CSc1nnnn1-c1ccc(O)cc1)c1cc2ccccc2o1,-1.55% (inactive)
3,C=CCOc1c(CNc2cccc(C(=O)O)c2)cccc1OC,-2.58% (inactive)
4,O=C(O)C1CC1c1ccc(Br)cc1 (stereo not given),2.18% (inactive)
5,O=C(O)C(Cc1cc(Cl)ccc1Cl)Sc1nc2ccccc2[nH]1 (stereo not given),-6.33% (inactive)
6,CCN(CC)CCN(Cc1cc2cc3c(cc2[nH]c1=O)OCCO3)C(=O)NC1CCCCC1,4.4% (inactive)
7,CCN(CC)c1ccc(/C=C2/C(=O)NC(=O)N(Cc3ccco3)C2=O)cc1,-0.51% (inactive)
8,CCn1c2ccc(Cl)cc2c2nc3ccccc3nc21,2.14% (inactive)
9,c1ccc2oc(-c3[nH]ncc3CN3CCSCC3)cc2c1,0.41% (inactive)
10,COc1ccc(C2CC(c3ccc(OC)cc3)n3nc(N)nc3N2)cc1 (stereo not given),1.16% (inactive)
11,COc1ccc(OC)c(-c2c3cc(O)c(=O)cc-3oc3cc(O)c(O)cc23)c1,14.7% (active)
12,COc1cc([N+](=O)[O-])ccc1NC(=O)Cc1ccc(F)cc1,4.76% (inactive)
13,Cc1ccc(S(=O)(=O)C(C#N)c2nc3ccccc3nc2OCCO)cc1 (stereo not given),2.66% (inactive)
14,O=C(O)c1cc(-c2ccc(/C=C3\NC(=O)N(c4ccc(Cl)cc4)C3=O)o2)ccc1Cl,27% (active)
15,COc1ccccc1C1C(C(=O)NCc2ccccc2)=C(C)Nc2ncnn21 (stereo not given),-0.29% (inactive)
16,O=C(NCCCN1CCCCCC1)c1ccc2c(Cl)c3c(nc2c1)CCCC3,-1.55% (inactive)
17,Cc1cc([N+](=O)[O-])nn1CCCC(=O)Nc1c(C)n(C)n(-c2ccccc2)c1=O,-7.37% (inactive)
18,CCc1cccc(CC)c1NC(=O)COC(=O)c1ccccc1-c1nc2ccccc2s1,-1.43% (inactive)
19,COc1ccc(N(CC2CO2)S(=O)(=O)c2ccccc2)cc1 (stereo not given),3.63% (inactive)
20,COc1cccc(C2=NN(C(=O)c3ccco3)C(O)(C(F)(F)F)C2)c1 (stereo not given),3.28% (inactive)

row,SMILES,inhibition
1,O=c1/c(=C\c2cccn2-c2ccccc2)sc2nc3ccccc3n12,-1.22% (inactive)
2,O=C(O)C1CCCCC1C(=O)Nc1ccc(F)cc1F (stereo not given),5.94% (inactive)
3,Cc1ccccc1C(=O)N1CCN(c2ccc([N+](=O)[O-])c(NCc3cccnc3)c2)CC1,14.5% (active)
4,O=C(CN1CCN(c2ccc(Cl)cc2)CC1)NCc1ccccc1,1.83% (inactive)
5,Cc1occc1-c1n[nH]c(=S)n1-c1ccccc1,12.8% (active)
6,Cc1nn(C)cc1/C=C1\SC(=S)NC1=O,4.22% (inactive)
7,OCC#CC[N+]1(CC#Cc2ccccc2)CCOCC1,-6.73% (inactive)
8,COc1ccc(NC2=NC3(CCCCC3)N=C(N)N2)cc1,26% (active)
9,CC(=O)c1ccc(S(=O)(=O)N2CCNCC2)cc1,1.28% (inactive)
10,CCCCC(=O)c1c(O)c2ccccc2oc1=O,0.58% (inactive)
11,CNC(=O)COC(=O)c1cc2c(s1)CCCC2,-3.54% (inactive)
12,Cc1ccc(-n2c(-c3ccccc3)cc(/C=N/NC(=O)CC#N)c2-c2ccccc2)cc1,-1.01% (inactive)
13,CCn1c(SCC(=O)OCC(=O)N2c3ccccc3NC(=O)C2(C)C)nnc1-c1ccco1,3.17% (inactive)
14,O=C1CCN(Cc2ccccc2)S(=O)(=O)c2ccccc21,1.98% (inactive)
15,O=S(=O)(Nc1ccc(N2CCCCC2)cc1)c1ccc(F)c(F)c1,1.08% (inactive)
16,CCOc1cccc(CNCc2ccc(C(=O)O)cc2)c1,-1.27% (inactive)
17,O=C(NCc1ccccc1)c1ccc2c(=O)[nH]c3c(C(=O)NCC4CCCO4)sc(=S)n3c2c1 (stereo not given),4.19% (inactive)
18,O=C(Nc1ccc(SC(F)F)cc1)c1ccc(F)cc1,2.04% (inactive)
19,CCOC(=O)C1=C(C)N(C)C(=O)NC1c1c(C)nn(-c2ccccc2)c1C (stereo not given),-0.97% (inactive)
20,O=C1CCCN1c1cc(Cl)cc(Cl)c1,0.87% (inactive)

row,SMILES,inhibition
1,Cc1ncc(S(=O)(=O)c2ccccc2)c(-c2ccccc2Cl)n1,4.86% (inactive)
2,COCCNC(=O)[C@H]1C[C@@H]1[C@H](NP(=O)(c1ccccc1)c1ccccc1)c1ccccc1,0.38% (inactive)
3,CCOc1ccc(C(=O)SC2=NCCS2)cc1,8.72% (inactive)
4,CCCC1=NN2C(=N)/C(=C\c3ccc(SCc4ccco4)o3)C(=O)N=C2S1,30.6% (inactive)
5,COc1ccc(OC)c(NC(=O)c2ccccc2NC(=O)c2ccco2)c1,4.28% (inactive)
6,NS(=O)(=O)c1ccc(CCNC(=O)CCCC2=NS(=O)(=O)c3ccccc3N2)cc1,2.45% (inactive)
7,C#CCNC(=O)C1CCN(c2cc(C)nc(-c3ccccc3)n2)CC1,-1.53% (inactive)
8,COc1ccc(O)c(/C=N/Nc2nc3ccccc3[nH]2)c1,1.12% (inactive)
9,NCCN1CCN(CCN)CC1,-1.39% (inactive)
10,Cc1occc1C(=O)N/N=C/c1cnn(C)c1C,0.23% (inactive)
11,COc1ccc2c(c1)CCc1c(C(=O)N3CCc4ccccc4C3)noc1-2,5.33% (inactive)
12,Nc1c(C(=O)Nc2nc3ccccc3s2)sc2nc(-c3cccs3)ccc12,-1.14% (inactive)
13,Cc1ccc(S(=O)(=O)N(C)C/N=C(\N)N[N+](=O)[O-])cc1,-3.35% (inactive)
14,CC1(C)CC(=O)c2c(oc3cc(O)c(O)cc23)C1,-1.56% (inactive)
15,O=C(O)[C@@H](O)[C@H](O)C(=O)O,2.76% (inactive)
16,COc1ccc(-c2c(-c3ccc(OCC(=O)NN)cc3O)n[nH]c2C)cc1,4.13% (inactive)
17,CCCCN(CCCC)CCNC(=O)CNC(=O)c1cccs1,2.63% (inactive)
18,Cc1cc2nccc(-c3ccco3)n2n1,13.6% (active)
19,COC(C(=O)NCc1ccc(C)cc1)c1ccccc1 (stereo not given),-0.55% (inactive)
20,O=C1C2C3C=CC(C3)C2C(=O)N1CCCCCCN1C(=O)C2C3C=CC(C3)C2C1=O (stereo not given),-4.36% (inactive)
